Laboratory results as given in PubChem BioAssay AID1159580 (chemical genetic matrix, 2015).
About 2,000 (36%) of roughly 5,500 compounds were called active. Another 18% or so got no clear call; they are omitted. Cut-off read from the data, not from the text of the source: active = normalized growth mostly below about 0.91 (no sharp cut-off); inconclusive = no clear call, values can overlap the other calls; inactive = mostly above about 0.92. This is one part of the list.

Assay: chemical genetic growth profiling, strain panel (AID 1159580);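 note: tested at 20 µM; growth read once vehicle control cultures reached saturation at 30 °C; 1 = growth at the plate median or of vehicle wells; lower values mean less growth of the strain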
Conditions: growth OD

Measured: normalized growth

COc1cc(C(=O)O)cc(OC)c1OC
inactive: S. cerevisiae deletion strains, locus YAL013W, strain DEP1, active compounds read low 1.02 | S. cerevisiae deletion strains, locus YBR021W, strain FUR4, active compounds read low 1.01 | S. cerevisiae deletion strains, locus YBR229C, strain ROT2, active compounds read low 1.01 | S. cerevisiae deletion strains, locus YCL029C, strain bik1, active compounds read low 1.04 | S. cerevisiae deletion strains, locus YDL035C, strain GPR1, active compounds read low 1.04 | S. cerevisiae deletion strains, locus YDL074C, strain BRE1, active compounds read low 1.05 | S. cerevisiae deletion strains, locus YDL101C, strain DUN1, active compounds read low 1.02 | S. cerevisiae deletion strains, locus YDL134C, strain PPH21, active compounds read low 1.01 | S. cerevisiae deletion strains, locus YDL185W, strain tfp1, active compounds read low 1.03 | S. cerevisiae deletion strains, locus YDL192W, strain arf1, active compounds read low 1.02 | S. cerevisiae deletion strains, locus YDR101C, strain arx1, active compounds read low 1.02 | S. cerevisiae deletion strains, locus YDR162C, strain NBP2, active compounds read low 1.02 | S. cerevisiae deletion strains, locus YDR318W, strain mcm21, active compounds read low 1.02 | S. cerevisiae deletion strains, locus YDR388W, active compounds read low 1.03 | S. cerevisiae deletion strains, locus YDR502C, strain sam2, active compounds read low 1.02 | S. cerevisiae deletion strains, locus YEL061C, strain CIN8, active compounds read low 1.01 | S. cerevisiae deletion strains, locus YER110C, active compounds read low 1.03 | S. cerevisiae deletion strains, locus YER155C, strain BEM2, active compounds read low 1.01 | S. cerevisiae deletion strains, locus YER167W, strain BCK2, active compounds read low 1.03 | S. cerevisiae deletion strains, locus YGL078C, strain dbp3, active compounds read low 1.03 | S. cerevisiae deletion strains, locus YGL086W, strain mad1, active compounds read low 1.03 | S. cerevisiae deletion strains, locus YGL248W, strain PDE1, active compounds read low 1.02 | S. cerevisiae deletion strains, locus YGR078C, strain PAC10, active compounds read low 1.03 | S. cerevisiae deletion strains, locus YGR135W, strain pre9, active compounds read low 1.02 | S. cerevisiae deletion strains, locus YGR252W, strain gcn5, active compounds read low 1.09 | S. cerevisiae deletion strains, locus YHR030C, strain SLT2, active compounds read low 1.02 | S. cerevisiae deletion strains, locus YHR079C, strain IRE1 (second series), active compounds read low 1.02 | S. cerevisiae deletion strains, locus YHR094C, strain hxt1, active compounds read low 1.02 | S. cerevisiae deletion strains, locus YHR129C, strain ARP1, active compounds read low 1.02 | S. cerevisiae deletion strains, locus YHR200W, strain rpn10, active compounds read low 1.02 | S. cerevisiae deletion strains, locus YIL066C, strain RNR3, active compounds read low 1.04 | S. cerevisiae deletion strains, locus YIL073C, strain SPO22, active compounds read low 1.09 | S. cerevisiae deletion strains, locus YIL125W, strain kgd1, active compounds read low 1.03 | S. cerevisiae deletion strains, locus YIR030C, strain dcg1, active compounds read low 1.02 | S. cerevisiae deletion strains, locus YJL095W, strain BCK1, active compounds read low 1.02 | S. cerevisiae deletion strains, locus YJL134W, strain LCB3, active compounds read low 1.02 | S. cerevisiae deletion strains, locus YJL168C, strain set2, active compounds read low 1.03 | S. cerevisiae deletion strains, locus YJL187C, strain SWE1 (second series), active compounds read low 1.03 | S. cerevisiae deletion strains, locus YJR043C, strain POL32, active compounds read low 1.03 | S. cerevisiae deletion strains, locus YJR075W, strain HOC1, active compounds read low 1.04 | S. cerevisiae deletion strains, locus YKL009W, strain mrt4, active compounds read low 1.08 | S. cerevisiae deletion strains, locus YKL068W, active compounds read low 1.04 | S. cerevisiae deletion strains, locus YKL085W, strain MDH1 (second series), active compounds read low 1.07 | S. cerevisiae deletion strains, locus YKL085W, strain MDH1, active compounds read low 1.07 | S. cerevisiae deletion strains, locus YKR001C, strain vps1, active compounds read low 1.02 | S. cerevisiae deletion strains, locus YLR039C, strain RIC1, active compounds read low 1.07 | S. cerevisiae deletion strains, locus YLR058C, strain SHM2, active compounds read low 1.02 | S. cerevisiae deletion strains, locus YLR102C, strain apc9, active compounds read low 1.02 | S. cerevisiae deletion strains, locus YLR262C, strain YPT6, active compounds read low 1.09 | S. cerevisiae deletion strains, locus YLR268W, strain sec22, active compounds read low 1.02 | S. cerevisiae deletion strains, locus YLR330W, strain CHS5, active compounds read low 1.02 | S. cerevisiae deletion strains, locus YLR342W, strain FKS1 (second series), active compounds read low 1.04 | S. cerevisiae deletion strains, locus YLR371W, strain rom2, active compounds read low 1.04 | S. cerevisiae deletion strains, locus YLR418C, strain cdc73, active compounds read low 1.04 | S. cerevisiae deletion strains, locus YML016C, strain PPZ1, active compounds read low 1.02 | S. cerevisiae deletion strains, locus YML032C, strain rad52, active compounds read low 1.03 | S. cerevisiae deletion strains, locus YML124C, strain tub3, active compounds read low 1.02 | S. cerevisiae deletion strains, locus YMR078C, strain ctf18, active compounds read low 1.06 | S. cerevisiae deletion strains, locus YMR223W, strain ubp8, active compounds read low 1.02 | S. cerevisiae deletion strains, locus YMR263W, strain SAP30, active compounds read low 1.02 | S. cerevisiae deletion strains, locus YMR307W, strain GAS1, active compounds read low 1.03 | S. cerevisiae deletion strains, locus YNL067W, strain RPL9B, active compounds read low 1.03 | S. cerevisiae deletion strains, locus YNL128W, strain TEP1, active compounds read low 1.03 | S. cerevisiae deletion strains, locus YNL153C, strain GIM3, active compounds read low 1.01 | S. cerevisiae deletion strains, locus YNL233W, strain BNI4, active compounds read low 1.03 | S. cerevisiae deletion strains, locus YNL250W, strain rad50, active compounds read low 1.03 | S. cerevisiae deletion strains, locus YNL271C, strain bni1, active compounds read low 1.02 | S. cerevisiae deletion strains, locus YNL298W, strain CLA4, active compounds read low 1.01 | S. cerevisiae deletion strains, locus YNL307C, strain MCK1, active compounds read low 1.05 | S. cerevisiae deletion strains, locus YNL322C, strain KRE1, active compounds read low 1.02 | S. cerevisiae deletion strains, locus YNR052C, strain pop2, active compounds read low 1.03 | S. cerevisiae deletion strains, locus YOL006C, strain TOP1, active compounds read low 1.2 | S. cerevisiae deletion strains, locus YOL012C, strain htz1 1.18 | S. cerevisiae deletion strains, locus YOL147C, strain pex11, active compounds read low 1.02 | S. cerevisiae deletion strains, locus YOR061W, strain CKA2, active compounds read low 1.02 | S. cerevisiae deletion strains, locus YOR069W, strain VPS5, active compounds read low 1.01 | S. cerevisiae deletion strains, locus YOR136W, strain idh2, active compounds read low 1.02 | S. cerevisiae deletion strains, locus YOR144C, strain elg1, active compounds read low 1 | S. cerevisiae deletion strains, locus YOR184W, strain ser1, active compounds read low 1.02 | S. cerevisiae deletion strains, locus YOR316C, strain cot1, active compounds read low 1.02 | S. cerevisiae deletion strains, locus YPL055C, strain LGE1, active compounds read low 1.05 | S. cerevisiae deletion strains, locus YPL241C, strain CIN2, active compounds read low 1.02 | S. cerevisiae deletion strains, locus YPR119W, strain clb2, active compounds read low 1.02 | S. cerevisiae deletion strains, locus YPR141C, strain kar3, active compounds read low 1.02 | S. cerevisiae deletion strains, locus YPR163C, strain tif3, active compounds read low 1.02 | S. cerevisiae deletion strains, locus YPR167C, strain met16, active compounds read low 1.03 | S. cerevisiae deletion strains, strain wtn01, active compounds read low 1.03 | S. cerevisiae strains, strain wild type, active compounds read low 1.02
